# Screening data from PubChem.
# ROMK mod: modulators of human ROMK potassium channel; Tet-inducible ROMK, thallium flux fluorescence; actives lie on both sides; B-score at 10 µM; hit rate 2% among 130,000; P48048;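 active = signal ratio slope over the read window, or its plate-corrected B-score, at least 3 SD from the plate mean, either direction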;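 also: B-score of the F/F0 ratio slope over 7 to 12 s after thallium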
# Target sequence (P48048 whole entry, looked up): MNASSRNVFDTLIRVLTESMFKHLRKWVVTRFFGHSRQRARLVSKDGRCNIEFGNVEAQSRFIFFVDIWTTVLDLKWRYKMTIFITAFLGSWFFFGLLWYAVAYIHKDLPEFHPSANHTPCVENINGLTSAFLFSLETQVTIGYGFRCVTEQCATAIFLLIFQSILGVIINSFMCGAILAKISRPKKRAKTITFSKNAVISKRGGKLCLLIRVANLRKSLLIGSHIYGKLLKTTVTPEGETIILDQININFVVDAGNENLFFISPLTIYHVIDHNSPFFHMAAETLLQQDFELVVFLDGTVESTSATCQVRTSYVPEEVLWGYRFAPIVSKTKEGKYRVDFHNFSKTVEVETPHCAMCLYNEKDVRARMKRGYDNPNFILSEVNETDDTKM
# HMGR II inh: E. faecalis class II HMG-CoA reductase inhibition; purified E. faecalis HMGR, NADPH absorbance 340 nm kinetic; hit rate 0.41% among 190,000; inhibition, % at 10 µM;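 active = inhibition above a set limit, the median over all tested compounds plus 3 SD, cut at about 9.5% in these data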;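 also: enzyme runs in reverse so mevalonate oxidation gives rising NADPH absorbance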
# HSV augment: increases HSV replication in cells | AID 1956 | maximum fold increase | HSV replication augmentation in cells, fold increase | hit rate 0.005% among 220,000; in the data active = maximum fold increase above about 1.5; tested in PC3 cells
# Calpain2 inh: blocks pig calpain II enzyme activity. purified calpain II, fluorogenic peptide substrate, 30 min. inhibition, % at 16 µM. hit rate 0.37% among 220,000. AID 1236;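 active = inhibition above about 50%, limit read from the data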
# Arbovirus anti: arbovirus infection inhibition. hit rate 0.37% among 200,000. arbovirus infection cell-based antiviral screen. inhibition, % at 10 µM; in the data active = inhibition above about 30%
# A number is an active result; - = inactive; . = no result shown. Shown are actives, neighbours in structure and some others; about 2.1% of the full set was active somewhere.
SMILES,ROMK mod,HMGR II inh,HSV augment,Calpain2 inh,Arbovirus anti
CN(c1ccccc1)S(=O)(=O)c1cccc(C(=O)Nc2nn[nH]n2)c1,.,.,-,-,.
COc1ccc(C)cc1NC(=O)C(Sc1nnnn1C)c1ccccc1 (configuration not stated),-,14.6,-,-,-
CC1=NN(c2nc(-c3ccc(Cl)cc3)cs2)C(=O)C1,-,-,-,-,42.2
Cc1cc2cc(CNC(=S)NC3CCCCC3)ccc2[nH]1,-,-,-,87,-
C/C(CC(=O)Nc1ccc2c(c1)OCCO2)=N\NC(=O)C(=O)Nc1ccccc1C,-,-,-,-,-
COc1ccc(-c2csc(C)n2)cc1,.,9.8,-,-,-
O=C(N/N=C/c1ccccc1C(=O)O)c1cc(-c2ccc3c4c(cccc24)CC3)n[nH]1,-,12.7,-,-,-
COc1ccc(C2=Nn3c(nnc3-c3ccco3)SC2)cc1,-,-,-,50.8,-
COc1c2ccccc2c(OC)c2ccccc12,-,-,-,-,-
Cn1c(C(=O)NCCN2CCOCC2)cc2c(=O)n(C)c3ccccc3c21,.,-,-,-,-
COCc1n[nH]c(=S)n1-c1ccccc1,-,-,-,-,-
Cc1ccc(NC(=O)N2CCCC2C(=O)Nc2ccc(-n3cnnn3)c(C)c2)cc1 (configuration not stated),.,9.7,-,-,-
Cc1cccc(S(=O)(=O)Nc2cccc3c2C(=O)c2ccccc2-3)c1,.,-,4.08,-,-
O=C(Nc1ccc(F)cc1)OCCOc1ccc(Br)cc1,.,.,-,-,.
O=C(CN1CCN(Cc2ccccc2)CC1)N/N=C/c1ccc(Br)s1,.,.,-,-,.
O=C(O/N=C/c1ccc2c(c1)OCO2)c1ccc([N+](=O)[O-])cc1,-,-,-,70.0,-
Cc1ccc(/C=N/Nc2nc(N3CCCCC3)nc(N3CCCCC3)n2)o1,-,-,-,-,-
Fc1cccc(Cl)c1/C=N/n1c(-c2cccnc2)n[nH]c1=S,.,-,-,-,-
CC1CN(Cc2cnc(Cl)s2)CC(C)O1 (configuration not stated),-,22.9,-,-,-
NNC(=O)C1CC1c1ccc(Cl)cc1 (configuration not stated),-,18.5,-,-,-
Cc1nc(-c2ccc(S(=O)(=O)Nc3ccc(Br)cc3Cl)s2)cs1,-,.,-,62.9,.
CC1C/C(=C/c2cccn2C)C(=O)/C(=C/c2cccn2C)C1 (configuration not stated),.,-,.,-,-
Cc1ccc(S(=O)(=O)Oc2ccc(C)cc2/C=N/N=C2\NC(=O)C(C)S2)cc1 (configuration not stated),-,-,-,-,30.3
COc1cc(/C=C2\SC(=O)N(c3ccc(Cl)cc3)C2=O)cc([N+](=O)[O-])c1O,-,-,-,-,57.2
COC(=O)N/N=C/c1ccc(Oc2ccccc2)cc1,-,-,-,-,-
SMILES,ROMK mod,HMGR II inh,HSV augment,Calpain2 inh,Arbovirus anti
CCOC(=O)C(NCCOC)(NC(C)=O)C(F)(F)F (configuration not stated),.,.,-,-,.
C=C(C)c1cccc(C(C)(C)NC(=O)NC2CC(C)(C)NC(C)(C)C2)c1,-,-,-,-,-
Oc1ccc(C2=Nn3c(nnc3-c3ccco3)SC2)cc1O,.,12.3,.,-,-
c1ccc(CN2C3=NCCN3c3ccccc32)cc1,-,-,-,-,-
O=C(c1ccc2c(c1)OCO2)C1CCCN(Cc2ccc3nsnc3c2)C1 (configuration not stated),-,10.7,-,-,-
COc1ccc(OC)c(Cc2nnc(CCC(=O)NCc3ccsc3)o2)c1,-,9.7,-,-,-
CC1CCC(C(C)C)C(OCC(O)CNC(C)c2ccccc2)C1 (configuration not stated),-,-,-,-,-
O=C(COC(=O)CCc1c[nH]c2ccccc12)NC(c1ccccc1)c1ccccc1,.,-,-,-,-
CCc1ccc(Nc2ncc3c(n2)CC(C)(C)CC3=O)cc1,.,.,-,-,.
Cc1c(C(=O)C(=O)NCc2cccs2)c2ccccc2n1C,-,-,-,-,-
O=C(CSCc1ccc(Cl)cc1)Nc1ccccc1C(=O)N1CCOCC1,.,-,-,-,-
Cc1c(NC2=NC(C)(C)Cc3ccccc32)c(=O)n(-c2ccccc2)n1C,-,11.4,-,-,-
C=CCNc1cnn(-c2ccc(C)cc2)c(=O)c1Sc1ccc(C)cc1,-,-,-,65.3,-
Cc1cc(C(=O)N[C@H](c2ccccc2)[C@@]2(C)C[C@@H]2[C@@H](C)C(=O)Nc2ccc3ccccc3c2)no1,-,24.8,-,-,-
CC1(C(=O)NCCN2CCOCC2)C=CC2(CCCCC2)N1C(=O)c1ccccc1 (configuration not stated),-,9.7,-,-,-
O=C(Nc1nc(-c2ccccc2)cs1)c1cccs1,.,-,-,-,74
